Screening results (PubChem BioAssay)
Hits are enriched below; roughly 8.3% of the tested compounds scored in any of these assays.
Giardia killer: Small Molecules that selectively kill Giardia lamblia: qHTS; Giardia lamblia trophozoite viability; activity change, % at 7.66 µM, hits read low; actives 0.15% (n = 340,000); AID 540267, 2011; in the data active = activity change below about -80%; inconclusive = between about -30% and that limit;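 also: parasites exposed to compound for two days anaerobically before the ATP read; % is scaled to controls: 0 for no effect and ±100 for the full control effect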
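Killing of trophozoites was scored by loss of ATP luminescence after a 48 hrs anaerobic exposure to compounds at 37 deg C, using 100 cells per well.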
Gal4-VP16 FLuc: VP16 counterscreen qHTS for inhibitors of ROR gamma transcriptional activity | Drosophila S2 Gal4-VP16 UAS-luciferase, luminescence, 20 h | Potency, µM (highest dose often 53.6 µM), without a hit: at the highest dose activity, negative = inhibition, most hits filed as inhibitors | actives 3.5% (n = 310,000) | AID 2546, 2010;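 also: Gal4-VP16 expression switched on by copper sulfate through the metallothionein promoter; potency is read from the fitted curve at half-maximal effect; % is scaled to controls: 0 for no effect and ±100 for the full control effect; nearly all actives have a fitted effect of over 50% in size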
MCF10A rerep: A quantitative high throughput screen for small molecules that induce DNA re-replication in MCF 10a normal breast cells. actives 2.9% (n = 350,000). Potency, µM (titrated, usually from 46.1 µM), without a hit: at the highest dose activity, positive = re-replication, most hits filed as activators. MCF 10A DNA re-replication, Hoechst nuclear intensity, 48 h; also: potency is read from the fitted curve at half-maximal effect; % of control where 0% means no effect; nearly all actives have a fitted effect of over 50% in size
RORg inh: qHTS for inhibitors of ROR gamma transcriptional activity; Drosophila S2 Gal4-RORgamma UAS-luciferase reporter, 20 h; actives 5.4% (n = 310,000); Potency, µM (titrated, usually from 53.6 µM), for inactives: at the highest dose activity change, negative = inhibition, actives largely listed as inhibitors; also: potency is read from the fitted curve at half-maximal effect; % is scaled to controls: 0 for no effect and ±100 for the full control effect; nearly all actives have a fitted effect of over 60% in size
Target sequence (P51450 whole entry, looked up, the tested form may be a part): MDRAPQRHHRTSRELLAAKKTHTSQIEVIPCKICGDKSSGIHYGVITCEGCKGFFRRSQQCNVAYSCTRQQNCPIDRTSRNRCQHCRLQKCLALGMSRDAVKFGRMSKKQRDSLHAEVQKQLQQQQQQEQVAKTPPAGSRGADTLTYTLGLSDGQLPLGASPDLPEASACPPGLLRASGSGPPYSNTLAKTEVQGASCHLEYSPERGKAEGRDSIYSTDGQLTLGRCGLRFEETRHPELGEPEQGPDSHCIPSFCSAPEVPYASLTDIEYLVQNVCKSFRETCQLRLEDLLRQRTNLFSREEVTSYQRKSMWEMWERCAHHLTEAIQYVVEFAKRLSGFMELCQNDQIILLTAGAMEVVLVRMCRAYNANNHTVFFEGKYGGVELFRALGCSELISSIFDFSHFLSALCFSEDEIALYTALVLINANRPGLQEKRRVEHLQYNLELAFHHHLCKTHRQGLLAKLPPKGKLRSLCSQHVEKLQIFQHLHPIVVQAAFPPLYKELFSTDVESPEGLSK
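Stable Schneider cell line, Gal4 DNA-binding domain fused to ROR gamma, UAS-luciferase. Cmpd 1 hr RT → CuSO4 700 uM final → 20 hr RT → luciferase reagent 10 min → luminescence.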
Chronic BCR inh: qHTS Assay to Find Inhibitors of Chronic Active B-Cell Receptor Signaling. ABC-DLBCL IkBa-CBG/CBR reporter, luminescence ratio, 4 h. Potency, µM (titrated, usually from 46.1 µM), for inactives: at the top dose activity change, negative = inhibition, usual class: inhibitors. actives 0.05% (n = 340,000); active = well fitted inhibition curve with a large enough effect in the signal ratio, with a control signal flat, not every such curve was filed as active; inconclusive = small, poorly fitted or top-dose-only effect, or effect the other way, or a change in a side signal; the % refers to the signal ratio;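 also: potency is read from the fitted curve at half-maximal effect; plate controls were basal doxycycline-induced cells for no effect and cells given 10 µM MG132 for full effect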
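Compounds up to 46 uM were incubated four hours with TMD8 cells whose green CBG68 luciferase is fused to IkappaBalpha; red CBR luminescence normalised the signal, and concentration-effect curves were fitted to fusion, red and ratio data.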
SW480 rerep: A quantitative high throughput screen for small molecules that induce DNA re-replication in SW480 colon adenocarcinoma cells | SW480 DNA re-replication, Hoechst DNA content imaging, 48 h | Potency, µM (highest dose often 46.1 µM), inactives show at the highest dose re-replication activation, most hits filed as activators | actives 1.8% (n = 340,000); also: potency is read from the fitted curve at half-maximal effect; % of control where 0% means no effect; nearly all actives have a fitted effect of over 55% in size
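Per well, 250 cells were exposed to pinned compound for 48 hr. Nuclear DNA was visualised with Hoechst (40 min, 37 C) and total object intensity recorded by fluorescence scanning.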
Numbers without * were called inactive; [ ] = dose if it differs, or a comment. Unless noted, calls follow the shape of the dose curve; as a rule, active = well fitted curve in the direction sought with a large enough effect; inconclusive = small, poorly fitted or top-dose-only effect, or another doubt; inactive = no such curve, though single readings can be large; an effect the other way counts as inactive or inconclusive.

What do the screens show for `Cc1ccc(C(=O)N/N=C/c2ccc(-c3ccc(Br)cc3[N+](=O)[O-])o2)o1`?
Giardia killer: 21.7; Gal4-VP16 FLuc: inconclusive; MCF10A rerep: 5.8µM*; RORg inh: inconclusive; Chronic BCR inh: -3.1%; SW480 rerep: -2.7%

How did Cc1ccc2nc(-c3ccncc3)cc(C(=O)NCCc3ccc(F)cc3)c2c1 do in these assays?
Giardia killer: 3.7; Gal4-VP16 FLuc: -11.0%; MCF10A rerep: inconclusive; RORg inh: -32.2%; Chronic BCR inh: -1.5%; SW480 rerep: inconclusive

What do the screens show for `CC1CC2OC2CC1COC(=O)C1CC2OC2CC1C` (configuration not stated)?
Giardia killer: 4.7; MCF10A rerep: 4.0%; SW480 rerep: 8.0%

Results for O=C(c1cc(-c2ccc(Br)cc2)on1)N1CCCCCC1 ?
Giardia killer: -5.9; Gal4-VP16 FLuc: inconclusive; MCF10A rerep: -13.1%; RORg inh: -0.6%; Chronic BCR inh: inconclusive; SW480 rerep: -24.4%

What do the screens show for `COc1cc([N+](=O)[O-])c(OC)cc1SCc1n[nH]c(=S)n1-c1ccc(C)cc1`?
Giardia killer: -21.1; Gal4-VP16 FLuc: -11.4%; MCF10A rerep: -3.0%; RORg inh: 2.24µM*; Chronic BCR inh: inconclusive; SW480 rerep: 1.3%

What do the screens show for `Nc1cccc2c1C(=O)N(CCOc1ccc(F)cc1)C2=O`?
Giardia killer: -9.3; Gal4-VP16 FLuc: -14.5%; MCF10A rerep: 16.4µM*; RORg inh: -24.0%; Chronic BCR inh: inconclusive; SW480 rerep: 18.4µM*

How did O=C(CN1C(=O)C2CCCCC2C1=O)Nc1nc(-c2ccccn2)cs1 (configuration not stated) do in these assays?
Giardia killer: -13.3; Gal4-VP16 FLuc: -10.0%; MCF10A rerep: inconclusive; RORg inh: inconclusive; Chronic BCR inh: inconclusive; SW480 rerep: inconclusive

What do the screens show for `CN(CC(O)CON=C1c2ccccc2-c2ccccc21)S(=O)(=O)c1ccc(Br)cc1` (configuration not stated)?
Giardia killer: -1.1; Gal4-VP16 FLuc: inconclusive; MCF10A rerep: 16.4µM*; RORg inh: 29.2%; Chronic BCR inh: -3.0%; SW480 rerep: inconclusive

How did COc1ccc(NC(=O)n2ncc3c(C)cccc32)cc1OC do in these assays?
Giardia killer: -3.6; Gal4-VP16 FLuc: inconclusive; MCF10A rerep: -4.3%; RORg inh: 1.12µM*; Chronic BCR inh: inconclusive; SW480 rerep: 6.9%

What do the screens show for `COc1cc(/C=C/C(=O)OCc2cn3cc(Cl)ccc3n2)ccc1O`?
Giardia killer: -1.2; Gal4-VP16 FLuc: 6.2%; MCF10A rerep: 10.3µM*; RORg inh: -15.1%; Chronic BCR inh: -13.9%; SW480 rerep: inconclusive

Results for O=C(NC1CC1)c1sc2cc([N+](=O)[O-])ccc2c1Cl ?
Giardia killer: 4.7; Gal4-VP16 FLuc: 23.0%; MCF10A rerep: -3.9%; RORg inh: inconclusive; Chronic BCR inh: inconclusive; SW480 rerep: -7.5%

What do the screens show for `COc1cccc(N2CCN(c3ncnc4c3c(-c3ccccc3)cn4-c3ccc(C)cc3)CC2)c1`?
Chronic BCR inh: 0.3%

Results for O=C(c1ccncc1)N1N=C(c2ccc(Br)cc2)CC1c1ccccc1O (configuration not stated) ?
Giardia killer: 3.4; Gal4-VP16 FLuc: -14.7%; MCF10A rerep: inconclusive; RORg inh: 24.9%; Chronic BCR inh: inconclusive; SW480 rerep: 6.1%

How did COC(=O)c1ccc(S(=O)(=O)N2CCCN(Cc3cccc(Br)c3F)CC2)n1C do in these assays?
Giardia killer: -8.8; Gal4-VP16 FLuc: -18.5%; MCF10A rerep: 13.6%; RORg inh: inconclusive; Chronic BCR inh: 1.9%; SW480 rerep: inconclusive

What do the screens show for `c1ccc2c(c1)CC/C2=N/Nc1nc2ccccc2[nH]1`?
Giardia killer: -18.2; Gal4-VP16 FLuc: 5.62µM*; MCF10A rerep: 23.1µM*; RORg inh: 1.12µM*; Chronic BCR inh: inconclusive; SW480 rerep: inconclusive

What do the screens show for `N#Cc1c(NC(=S)NC(=O)c2ccccc2)sc2c1CCC2`?
Giardia killer: 10.4; Gal4-VP16 FLuc: -82.5%; MCF10A rerep: inconclusive; RORg inh: -41.8%[10 µM]; Chronic BCR inh: inconclusive

What do the screens show for `O=S(=O)(c1cccs1)N1CCN(CC(O)COc2cc(Cl)ccc2Cl)CC1` (configuration not stated)?
Giardia killer: 1.7; Gal4-VP16 FLuc: 17.8µM*; MCF10A rerep: inconclusive; RORg inh: -9.8%; Chronic BCR inh: inconclusive; SW480 rerep: 10.4%

Results for CC1(C)SC(=S)N(/N=C/c2ccccc2)C1N(O)C(=O)Nc1ccc([N+](=O)[O-])cc1 (configuration not stated) ?
Giardia killer: -9.7; Gal4-VP16 FLuc: 3.55µM*; MCF10A rerep: 18.1%; RORg inh: inconclusive; Chronic BCR inh: inconclusive; SW480 rerep: 9.2%

How did COc1cc(COC(=O)c2cnc(C)cn2)c(OC)cc1Br do in these assays?
Giardia killer: -6.1; Gal4-VP16 FLuc: 4.0%; MCF10A rerep: -2.2%; RORg inh: -2.0%; Chronic BCR inh: 0.3%; SW480 rerep: -3.8%

What do the screens show for `c1ccc(CN2CCC(=NNc3nc4ccccc4[nH]3)CC2)cc1`?
Giardia killer: -8.0; Gal4-VP16 FLuc: -25.5%; MCF10A rerep: inconclusive; RORg inh: 22.4µM*; Chronic BCR inh: -19.6%; SW480 rerep: 23.1µM*

How did Cc1ccc(NS(=O)(=O)c2ccc3c(c2)n(C)c(=O)n3C)c(C)c1 do in these assays?
Giardia killer: -0.2; Gal4-VP16 FLuc: 4.2%; MCF10A rerep: 8.9%; RORg inh: 12.0%; Chronic BCR inh: inconclusive; SW480 rerep: -3.3%

Results for COc1ccc(C2CC(c3ccccc3)=NN2c2ccccc2)c(C(=O)O)c1OC (configuration not stated) ?
Giardia killer: -10.6; Gal4-VP16 FLuc: -9.8%; MCF10A rerep: 18.4µM*; RORg inh: 28.5%; Chronic BCR inh: -18.3%; SW480 rerep: inconclusive

Results for CC1(C)C(=O)Nc2ccccc2N1C(=O)CSc1ncccn1 ?
Giardia killer: 8.4; Gal4-VP16 FLuc: -1.4%; MCF10A rerep: -1.1%; RORg inh: 4.5%; Chronic BCR inh: 7.3%; SW480 rerep: 1.0%

Results for COc1ccc2c(Cl)c(C(=O)NN)sc2c1 ?
Giardia killer: 5.4; Gal4-VP16 FLuc: inconclusive; MCF10A rerep: inconclusive; RORg inh: 11.2µM*; Chronic BCR inh: -9.1%; SW480 rerep: inconclusive

What do the screens show for `Cc1cccc(C)c1NC(=O)NC1CC2CCC(C1)N2Cc1cccs1` (configuration not stated)?
Giardia killer: -6.8; Gal4-VP16 FLuc: -13.2%; MCF10A rerep: 1.2%; RORg inh: 33.2%; Chronic BCR inh: inconclusive; SW480 rerep: 0.5%
